# Source: PubChem BioAssay
# Compounds with a hit are over-represented: about 0.63% of the library has one in this group of screens.
# TCR activator: T cell receptor activation; primary human leukocytes, anti-CD3, IL-2 HTRF, 48 h; Potency, µM (doses to about 9.22 µM), for inactives: at the top dose activation of IL-2 secretion, actives largely listed as activators; 330,000 tested, under 10 active; AID 504894; active = well fitted activation curve with a large enough effect; inconclusive = small, poorly fitted or top-dose-only effect, or another doubt; inactive = no such curve, though single readings can be large or run the other way; note: % of control where 0% means no effect
#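 TCR engagement came from a-CD3 beads alone, with compounds added to primary human leukocytes for 48 hr. Secreted IL-2 bridged europium cryptate- and d2-labelled anti-IL-2 antibodies, giving FRET emission at 665nm after 320nm excitation.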
# Pin1 inh: blocks the human prolyl isomerase Pin1; hit rate 0.009% among 390,000; Potency, µM (titrated, usually from 115 µM), for inactives: at the highest dose activity, negative = inhibition, most hits filed as inhibitors; Q13526; Pin1 FP peptide displacement, HiFluor488, 10 min; active = well fitted inhibition curve with a large enough effect in the polarisation, with a control signal flat, not every such curve was filed as active; inconclusive = small, poorly fitted or top-dose-only effect, or effect the other way, or a change in a side signal; inactive = no such curve, though single readings can be large or run the other way; the % refers to the polarisation; note: potency is the fitted concentration of half-maximal effect; % is set by controls: 0 for no effect and ±100 for the full control effect
# gsp antagonist: antagonizes gsp, the McCune-Albright syndrome mutation; gsp-mutant cells, cAMP HTRF, 30 min; Potency, µM (doses to about 76.9 µM), without a hit: at the highest dose activity change, negative = inhibition, usual class: inhibitors; hit rate 0.4% among 340,000; AID 624288; calls by dose curve; cell line not stated here;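 note: intracellular cAMP measured with PDE inhibitor Ro 20-1724 present during compound exposure; potency is the fitted concentration of half-maximal effect; % is set by controls: 0 for no effect and ±100 for the full control effect; nearly all actives have a fitted effect of over 65% in size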
#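 HTRF cAMP measurement after 30 min RT detection following 30 min, 37C compound treatment alongside […] (added as 300 uM solution) in G418-selected cells seeded at 2000/well and grown 16–24 h.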
# TSHR antag: blocks TSH signaling through the human TSH receptor; P16473; TSHR-expressing cells, TSH-stimulated cAMP HTRF, 2 h; stronger effect = lower value; activity change, negative = inhibition, % at 11.5 µM; hit rate 0.2% among 330,000; AID 504810;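 active = activity change below a set negative limit, meaning inhibition stronger than a set level, cut at about -70% in these data; inconclusive = activity change between two set negative limits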; note: % is set by controls: 0 for no effect and ±100 for the full control effect
# Target sequence (P16473 whole entry, looked up): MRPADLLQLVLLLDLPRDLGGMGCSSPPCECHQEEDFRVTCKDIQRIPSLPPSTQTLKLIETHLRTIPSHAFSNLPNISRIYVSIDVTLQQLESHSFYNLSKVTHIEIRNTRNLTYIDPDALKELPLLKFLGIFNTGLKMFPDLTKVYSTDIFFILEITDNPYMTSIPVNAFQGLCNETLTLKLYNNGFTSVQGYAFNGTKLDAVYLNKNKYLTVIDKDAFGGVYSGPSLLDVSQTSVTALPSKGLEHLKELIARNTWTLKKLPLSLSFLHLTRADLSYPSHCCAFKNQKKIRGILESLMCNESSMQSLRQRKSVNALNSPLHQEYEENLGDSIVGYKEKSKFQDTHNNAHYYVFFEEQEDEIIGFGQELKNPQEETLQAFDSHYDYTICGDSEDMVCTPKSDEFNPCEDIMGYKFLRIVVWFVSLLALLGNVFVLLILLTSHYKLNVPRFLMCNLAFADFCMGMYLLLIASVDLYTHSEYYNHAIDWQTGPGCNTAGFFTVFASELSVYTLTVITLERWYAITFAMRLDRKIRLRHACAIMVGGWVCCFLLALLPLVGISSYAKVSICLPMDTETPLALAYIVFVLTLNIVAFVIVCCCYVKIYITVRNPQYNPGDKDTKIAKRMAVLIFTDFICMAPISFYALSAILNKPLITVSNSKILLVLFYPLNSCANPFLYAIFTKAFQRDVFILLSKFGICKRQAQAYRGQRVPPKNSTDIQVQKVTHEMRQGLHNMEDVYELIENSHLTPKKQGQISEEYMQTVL
#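 TSHR-expressing cells, 200/well, pre-treated with compound, then stimulated with EC80 TSH (4nM final) for 2 hours at 37 deg C. cAMP measured by competitive HTRF: anti-cAMP cryptate antibody in lysis buffer plus cAMP-d2, read after 30 minutes at room temperature.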
# gsp ag: agonists of gsp mutant (McCune-Albright syndrome); gsp mutant cells, cAMP HTRF, 30 min; Potency, µM (series often up to 76.9 µM), without a hit: at the top dose activation (cAMP increase), actives largely listed as activators; hit rate 0.13% among 340,000; active = well fitted activation curve with a large enough effect; inconclusive = small, poorly fitted or top-dose-only effect, or another doubt; inactive = no such curve, though single readings can be large or run the other way; cell line not stated here;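 note: phosphodiesterase inhibitor Ro 20-1724 added with compounds to block cAMP breakdown; potency is the fitted concentration of half-maximal effect; nearly all actives have a fitted effect of over 60% in size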
#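 Cells in DMEM/10% FBS with G418 were pretreated with compounds in DMSO plus […] (300 uM stock) for 30 min at 37C. cAMP was measured by HTRF (cAMP-d2 plus anti-cAMP antibody-K) after 30 min at room temperature.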
# An asterisk follows results filed as active; ? = inconclusive; / = no result given; [ ] = remark or other dose.
SMILES,TCR activator,Pin1 inh,gsp antagonist,TSHR antag,gsp ag
CC(C)Cn1c(N)c(C(=O)COC(=O)c2ccc(Cl)cc2)c(=O)n(C)c1=O,-7%,2%,?,-15,-8%
COc1ccc(CNC(=O)[C@H](C)N2C(=O)N3CCc4c([nH]c5ccc(OC)cc45)[C@@]3(C)C2=O)cc1,3%,1%,-13%,0,/
Clc1ccc(-c2nnc(CSc3nnc(-c4cccs4)n3Cc3ccccc3)o2)cc1,-3%,7%,25µM*,-17,11%
CCOc1ccc(S(=O)(=O)N(CC)CC)cc1NC(=O)CSCc1c(C)noc1C,4%,-2%,1%,28,10µM*
CCCCOc1ccc(-c2c(C(=O)Nc3ccccc3)c(C)[nH]c(=S)c2C#N)cc1,/,-2%,15%,-8,2.5µM*
Cc1ccc(N2C(=O)N3[C@H](c4cccc(C)c4)[C@@H]4C(=O)N(Cc5ccccc5)C(=O)[C@@H]4[C@]3(C)C2=O)cc1,-5%,7%,-2%,-1,-22%
CCOC(=O)c1nc(Nc2cc(C)cc(C)c2)c2ccccc2n1,0%,-3%,7.9µM*,-8,-5%[15.4 µM]
CC(C)C(=O)N1CCC2(CC1)Oc1ccc(F)cc1C(=O)C21CC(c2cccnc2)=NO1 (centres undefined),/,/,/,4,/
O=c1oc2cc(O)ccc2cc1S(=O)(=O)c1ccccc1,4%,-8%,-5%,49,13%
CSCC[C@@H](C(=O)NCCCCCCCCCCC(=O)N1CCN(C(=O)OC(C)(C)C)CC1)n1cc(CCO)nn1,-1%,-2%,32µM*,-10,-23%
CCNC(=O)NC(=O)C(C)OC(=O)c1ccc(SC)cc1OC (centres undefined),0%,0%,6%,11,3%
COc1ccccc1CN(C)C(=O)c1cccc(S(=O)(=O)N2CCCc3ccccc32)c1,-3%,8%,35µM*,-16,-14%
O=C(O)c1ccc(NC2=C(Cl)C(=O)c3ccccc3C2=O)cc1,6%,?,28µM*,-87*,?
CN1c2ccccc2C(O)=C(C(=S)Nc2ccc(F)c(Cl)c2)S1(=O)=O,-3%,-5%,40µM*,-35,9%[15.4 µM]
Cc1ccc(C(=O)N2CCN(c3ccc(F)cc3)CC2)cc1S(=O)(=O)N1CCCCC1,-5%,-3%,-10%,-14,-54%
Cc1cc(C)n(C(=O)/C(C#N)=N\Nc2ccccc2[N+](=O)[O-])n1,-3%,-3%,/,-12,3%[15.4 µM]
COc1ccccc1CC1S/C(=N/N=C/c2ccco2)NC1=O (centres undefined),6%,2%,28µM*,-3,-28%
O=C(Nc1cccc(Cl)c1)c1cccc(Oc2ccc([N+](=O)[O-])cc2Cl)c1,-3%[46.1 µM],?,-23%,-11,-2%
CCCn1c(SCCC(=O)O)nc2ccccc21,1%,1%,-45%,3,0%[15.4 µM]
Cc1ccccc1OCCC(=O)OCC(=O)c1c(N)n(CC(C)C)c(=O)n(C)c1=O,3%,3%,32µM*,/,-2%[15.4 µM]
CC(=O)Nc1ccc(S(=O)(=O)Nc2cccc(-n3cnnn3)c2)cc1,-10%,-6%,8%,-6,7.9µM*
CCOC(=O)c1c(C)[nH]c(C(=O)CSc2ccccc2)c1C,1%,3%,2%,4,-50%
CCC(=O)N(c1ccc(C(=O)O)cc1)c1nc(-c2ccc(OC)cc2)c(C)s1,3%,1%,25µM*,-5,?
CC(C)NC(=O)C1CCN(C(=O)c2cc3sccc3n2Cc2ccc(Cl)cc2)CC1,/,-1%,/,/,/
Cc1cc(C(=O)N2CCCC(C(=O)c3ccc(Oc4ccccc4)cc3)C2)n[nH]1 (centres undefined),-2%,-5%,35µM*,-23,-10%
SMILES,TCR activator,Pin1 inh,gsp antagonist,TSHR antag,gsp ag
COc1cccc(CNC(=O)C2CCCN(c3nc4ccccc4n4cccc34)C2)c1 (centres undefined),/,-7%,/,/,/
COc1ccc(C(C(=O)NC(C)(C)C)N(CCc2ccccc2)C(=O)CCC(=O)Nc2cc(C)on2)cc1 (centres undefined),-1%,?,-6%,-106*,-1%[15.4 µM]
CC(C)Cn1c(N)c(C(=O)COC(=O)[C@@H]2CCCN2C(=O)c2cccs2)c(=O)n(C)c1=O,11%,0%,-7%,-7,13µM*
CC(C)Cn1c(N)c(C(=O)CSc2ccccc2)c(=O)n(C)c1=O,-9%[46.1 µM],2%,?,-15,7%
CCNC(=S)NNC(=O)CCn1cc(C)cn1,6%[46.1 µM],1%,8%,5,?
COc1ccc(NC(=S)N(CCCN2CCOCC2)C(C)c2cc3cccc(OC)c3o2)cc1 (centres undefined),7%,2%,-11%,-76*,1%
O=C(CC(c1ccccc1)c1ccccc1O)NCc1ccccc1Cl (centres undefined),4%,3%,35µM*,-13,0%
O=C(NN1C(=O)c2ccccc2NC1c1ccc([N+](=O)[O-])o1)c1ccc([N+](=O)[O-])cc1 (centres undefined),-5%,-11%,29%,3,1.8µM*
Cc1cc(N2CCOCC2)nc2ccc(NC(=O)CCC(=O)N3CCN(c4cccc(C(F)(F)F)c4)CC3)cc12,-8%,-2%,40µM*,17,3%
COc1ccc(CCC(=O)Nc2cccc(S(=O)(=O)N3CCCCCC3)c2)cc1OC,11%,-3%,?,-26,-13%
CCn1c(SCC(=O)c2[nH]c(C)c(C(C)=O)c2C)nnc1-c1ccccc1,0%,19%,20µM*,-18,-3%
OCC(O)C(O)CC1SCCS1 (centres undefined),-2%,-4%,2%,/,-16%
Cc1cc(SCc2ccc([N+](=O)[O-])cc2)nc(=O)[nH]1,-7%,8%,-7%,-138*,21%
COc1ccc(CCNc2ncccc2C#N)cc1OC,5%,-2%,3%,9,9%
COc1ccc(C(=O)Nc2ccccc2NC(=O)c2ccc(OC)cc2)cc1,3%,0%,-22%,/,-22%
Cn1c(O)c(N=NC(=O)c2ccccc2O)c2ccccc21,0%,?,-31%,-1,9%[15.4 µM]
CCCOc1ccc(/C=N/Nc2ccc(C(=O)O)cc2)c(OCCC)c1,-6%,?,10µM*,-6,-14%[15.4 µM]
CCOC(=O)c1c(NC(=O)C2CC2)sc2c1CC(C)(C)OC2,6%,-6%,-15%,7,2%
Cc1oc2c(c1C(=O)c1ccc(Cl)cc1)C(=O)C(=O)c1ccccc1-2,0%,-2%,56µM*,-9,-29%
CCNC(=O)CC1SC(=Nc2ccccc2C)N(C)C1=O (centres undefined),4%[46.1 µM],-12%,10%,2,-24%
O=c1[nH]c(=S)[nH]cc1Oc1ccc(Cl)cc1Cl,-2%,2%,11%,-1,6.3µM*
CN(CC(=O)Nc1ccc(F)cc1)C(=O)COC(=O)c1cccc(N(C)C)c1,-5%,-1%,-4%,-11,25µM*
